{"source": "the antibiotic and cytotoxicity screens of Wong et al. (2023)", "note": "In all, about 39,000 compounds went through this assay and about 3,300 (8.5%) were called active. Only a selection was taken, and actives are over-represented in it overall."}
{"system": "HepG2", "assay": "cytotoxicity call (relative viability < 0.9)", "settings": "10 µM"}
{"smiles": "Cc1ccc(OC[C@@H](O)CN)c(C)c1", "cytotoxicity call": "inactive"}
{"smiles": "C[C@H]1CCCCO[C@@H](CN(C)Cc2ccc(C(F)(F)F)cc2)[C@@H](C)CN([C@@H](C)CO)C(=O)c2cc(NC(=O)CCC(F)(F)F)ccc2O1", "cytotoxicity call": "active"}
{"smiles": "C[C@@H]1CN([C@H](C)CO)C(=O)c2cccc(NS(=O)(=O)c3ccccc3)c2O[C@@H]1CN(C)S(=O)(=O)c1ccccc1", "cytotoxicity call": "inactive"}
{"smiles": "Cc1ccc(S(=O)(=O)Nc2ccc3c(c2)C(=O)N([C@H](C)CO)C[C@@H](C)[C@H](CN(C)Cc2ccc(Cl)c(Cl)c2)O3)cc1", "cytotoxicity call": "inactive"}
{"smiles": "COc1ccc(S(=O)(=O)N(C)C[C@@H]2Oc3ccc(NS(=O)(=O)c4c(C)noc4C)cc3CC(=O)N([C@H](C)CO)C[C@@H]2C)cc1", "cytotoxicity call": "inactive"}
{"smiles": "C[C@@H]1CN([C@H](C)CO)C(=O)c2cc(NC(=O)Cn3cnnn3)ccc2O[C@H]1CN(C)Cc1ccc(Cl)c(Cl)c1", "cytotoxicity call": "inactive"}
{"smiles": "C[C@@H]1CN([C@H](C)CO)C(=O)c2cc(NC(=O)Nc3ccc(F)cc3)ccc2O[C@H]1CN(C)Cc1ccc(Cl)c(Cl)c1", "cytotoxicity call": "inactive"}
{"smiles": "Cc1noc(C)c1NC(=O)Nc1ccc2c(c1)C(=O)N([C@H](C)CO)C[C@@H](C)[C@@H](CN(C)C(=O)C1CCCCC1)OCCCC[C@H](C)O2", "cytotoxicity call": "inactive"}
{"smiles": "C[C@H]1CCCCO[C@H](CN(C)Cc2ccc(C(F)(F)F)cc2)[C@@H](C)CN([C@@H](C)CO)C(=O)c2cc(NC(=O)Nc3ccc(C(F)(F)F)cc3)ccc2O1", "cytotoxicity call": "active"}
{"smiles": "Cc1ccc(S(=O)(=O)N(C)C[C@H]2Oc3cc(C#Cc4ccccc4)ccc3S(=O)(=O)N([C@H](C)CO)C[C@H]2C)cc1", "cytotoxicity call": "inactive"}
{"smiles": "Cc1noc(C)c1S(=O)(=O)Nc1ccc2c(c1)CC(=O)N([C@H](C)CO)C[C@H](C)[C@H](CN(C)S(=O)(=O)c1cn(C)cn1)O2", "cytotoxicity call": "inactive"}
{"smiles": "C[C@@H]1CN([C@H](C)CO)C(=O)Cc2cc(NC(=O)Nc3ccc(C(F)(F)F)cc3)ccc2O[C@@H]1CN(C)C(=O)Nc1ccc2c(c1)OCO2", "cytotoxicity call": "active"}
{"smiles": "CCCN(C)C[C@H]1OCCCC[C@H](C)Oc2ccc(NC(=O)c3ccccc3)cc2C(=O)N([C@@H](C)CO)C[C@H]1C", "cytotoxicity call": "inactive"}
{"smiles": "COc1ccc(NC(=O)N[C@@H]2CC[C@H](CCNC(=O)CN3CCOCC3)O[C@@H]2CO)cc1", "cytotoxicity call": "inactive"}
{"smiles": "Cc1noc(C)c1NC(=O)N(C)C[C@@H]1Oc2c(NC(=O)NC(C)C)cccc2C(=O)N([C@H](C)CO)C[C@@H]1C", "cytotoxicity call": "inactive"}
{"smiles": "C[C@H](CO)N1C[C@H](C)[C@@H](CN(C)C(=O)Nc2ccc(C(F)(F)F)cc2)Oc2ccc(NS(=O)(=O)c3ccc(Cl)cc3)cc2C1=O", "cytotoxicity call": "inactive"}
{"smiles": "C[C@H](CO)N1C[C@H](C)[C@@H](CN(C)Cc2cccc3c2OCCCO3)OCc2cnnn2CCCC1=O", "cytotoxicity call": "inactive"}
{"smiles": "C=CCNC(=O)[C@H]1[C@@H]2C(=O)O[C@@H](c3ccccc3)[C@@H](c3ccccc3)N2[C@@H](c2ccccc2OCCO)[C@]12C(=O)N(C(=O)OCCOC)c1ccc(C#CC3(O)CCCCCC3)cc12", "cytotoxicity call": "active"}
{"smiles": "C[C@@H]1CCCCO[C@@H](CN(C)C(=O)CCC(F)(F)F)[C@H](C)CN([C@@H](C)CO)C(=O)c2cc(NC(=O)CCC(F)(F)F)ccc2O1", "cytotoxicity call": "inactive"}
{"smiles": "Cc1noc(C)c1S(=O)(=O)Nc1ccc2c(c1)C(=O)N([C@@H](C)CO)C[C@H](C)[C@H](CN(C)Cc1ccc(C(F)(F)F)cc1)OCCCC[C@@H](C)O2", "cytotoxicity call": "active"}
{"smiles": "C[C@H]1CN([C@@H](C)CO)C(=O)c2cccc(NC(=O)Nc3cccc4ccccc34)c2O[C@@H]1CN(C)C(=O)Nc1ccccc1", "cytotoxicity call": "inactive"}
{"smiles": "C[C@H]1CN([C@@H](C)CO)C(=O)c2cc(NC(=O)Nc3ccc4c(c3)OCO4)ccc2O[C@H]1CN(C)C(=O)Nc1ccc(C(F)(F)F)cc1", "cytotoxicity call": "inactive"}
{"smiles": "C[C@@H]1CN([C@H](C)CO)C(=O)c2cccc(NS(=O)(=O)c3ccc(F)cc3)c2O[C@H]1CN(C)Cc1ccc(-c2ccccc2)cc1", "cytotoxicity call": "active"}
{"smiles": "COc1ccc([Si](C)(C)[C@H]2[C@H](CC(=O)N(CCO)Cc3ccccc3)O[C@@]3(C(=O)N(Cc4ccc(N5CCC5=O)cc4)c4ccccc43)[C@@H]2C)cc1", "cytotoxicity call": "inactive"}
{"smiles": "OCC1OC(OC2C(CO)OC(O)C(O)C2O)C(O)C(O)C1O", "note": "(stereo not given)", "cytotoxicity call": "inactive"}
{"smiles": "COc1ccc2cc1Oc1ccc(cc1)C[C@H]1c3cc(c(OC)cc3CCN1C)Oc1c(OC)c(OC)cc3c1[C@H](C2)N(C)CC3", "cytotoxicity call": "active"}
{"smiles": "C[C@@H]1CN([C@@H](C)CO)C(=O)c2cc(NS(=O)(=O)c3ccc(F)cc3)ccc2O[C@H]1CN(C)Cc1ccc(-c2ccccc2)cc1", "cytotoxicity call": "inactive"}
{"smiles": "O=C(CCCCC(=O)N/N=C/[C@H](O)[C@@H](O)[C@H](O)[C@H](O)CO)NO", "cytotoxicity call": "inactive"}
{"smiles": "COc1ccc(S(=O)(=O)N(C)C[C@@H]2Oc3ccc(NC(=O)Nc4cccc5ccccc45)cc3C(=O)N([C@@H](C)CO)C[C@H]2C)cc1", "cytotoxicity call": "inactive"}
{"smiles": "COc1ccc(S(=O)(=O)N(C)C[C@@H]2Oc3ccc(NC(=O)Cn4cnnn4)cc3CC(=O)N([C@H](C)CO)C[C@H]2C)cc1", "cytotoxicity call": "inactive"}
{"smiles": "C[C@@H]1CN([C@H](C)CO)C(=O)c2cc(NC(=O)Nc3ccc(C(F)(F)F)cc3)ccc2O[C@@H](C)CCCCO[C@@H]1CN(C)Cc1ccc(C(F)(F)F)cc1", "cytotoxicity call": "inactive"}
{"smiles": "Cc1ccc(S(=O)(=O)Nc2ccc3c(c2)CC(=O)N([C@@H](C)CO)C[C@H](C)[C@H](CN(C)S(C)(=O)=O)O3)cc1", "cytotoxicity call": "inactive"}
{"smiles": "C[C@H](CO)N1C[C@H](C)[C@@H](CN(C)Cc2ccc(C(F)(F)F)cc2)OCCCC[C@H](C)Oc2ccc(NC(=O)CCCN(C)C)cc2C1=O", "cytotoxicity call": "inactive"}
{"smiles": "C[C@H](CO)N1C[C@H](C)[C@@H](CN(C)S(=O)(=O)c2cn(C)cn2)Oc2cc(C#Cc3ccccc3)ccc2S1(=O)=O", "cytotoxicity call": "inactive"}
{"smiles": "Cl.Clc1ccc(Cn2c(CN3CCCC3)nc3ccccc32)cc1", "cytotoxicity call": "inactive"}
{"smiles": "C[C@H]1CCCn2nncc2COCCNC1=O", "cytotoxicity call": "inactive"}
{"smiles": "C[C@@H]1CN([C@@H](C)CO)S(=O)(=O)c2ccc(Br)cc2O[C@H]1CN(C)C(=O)Nc1ccc2c(c1)OCO2", "cytotoxicity call": "inactive"}
{"smiles": "N[C@@H](CSCc1ccccc1Cl)C(=O)O", "cytotoxicity call": "inactive"}
{"smiles": "C[C@@H]1CN([C@H](C)CO)C(=O)c2cc(NC(=O)Nc3ccc(C(F)(F)F)cc3)ccc2O[C@@H](C)CCCCO[C@H]1CN(C)S(=O)(=O)c1ccc(Cl)cc1", "cytotoxicity call": "inactive"}
{"smiles": "C[C@H](CO)N1C[C@H](C)[C@H](CN(C)C(=O)Nc2ccc3c(c2)OCO3)OCCCC[C@H](C)Oc2ccc(NC(=O)Nc3cccc4ccccc34)cc2C1=O", "cytotoxicity call": "inactive"}
{"smiles": "C[C@@H]1CCCCO[C@H](CN(C)C(=O)Nc2cccc3ccccc23)[C@@H](C)CN([C@H](C)CO)C(=O)c2cc(N(C)C)ccc2O1", "cytotoxicity call": "inactive"}
{"smiles": "Cc1cccnc1[C@@H](NC(=O)C1CCN(CCOc2ccc(Cl)cc2Cl)CC1)c1ccc(Cl)cc1", "cytotoxicity call": "inactive"}
{"smiles": "COc1ccc2c(c1)OCC(=Cc1ccc(OC)c(O)c1)C2=O", "cytotoxicity call": "active"}
{"smiles": "O=P(O)(O)C(Cl)(Cl)P(=O)(O)O", "cytotoxicity call": "active"}
{"smiles": "C[C@]12C[C@@H]3C[C@](C)(C1)C[C@@](N)(C3)C2", "cytotoxicity call": "inactive"}
{"smiles": "C[C@@H]1CCCCO[C@@H](CN(C)Cc2ccc(C(=O)O)cc2)[C@@H](C)CN([C@H](C)CO)C(=O)c2cc(NS(=O)(=O)c3ccc(F)cc3)ccc2O1", "cytotoxicity call": "inactive"}
{"smiles": "COc1ccc(S(=O)(=O)Nc2ccc3c(c2)C(=O)N([C@@H](C)CO)C[C@H](C)[C@@H](CN(C)S(=O)(=O)c2cn(C)cn2)O3)cc1", "cytotoxicity call": "inactive"}
{"smiles": "COc1ccc([C@@H](NC(=O)C2CCN(CCOc3ccc(Cl)cc3Cl)CC2)c2ccccn2)cc1", "cytotoxicity call": "inactive"}
{"smiles": "O=C(O)CCCNc1n[nH]c(=O)[nH]c1=O", "cytotoxicity call": "inactive"}
{"smiles": "COc1ccc(S(=O)(=O)N(C)C[C@H]2Oc3ccc(NC(=O)CCCN(C)C)cc3C(=O)N([C@@H](C)CO)C[C@@H]2C)cc1", "cytotoxicity call": "inactive"}
{"smiles": "COc1ccc2c3c([nH]c2c1)[C@H](CO)N(C[C@]13CCN(CCc2ccccc2)CC1)C(=O)CN1CCOCC1", "cytotoxicity call": "inactive"}
{"smiles": "COc1ccc(COCC23Oc4ccccc4[C@H]([C@H]2CO)n2c(c4c(c(C(C)=O)c2=O)C(=O)N(C)C4=O)N3C)cc1", "cytotoxicity call": "inactive"}
{"smiles": "Cc1cc(=O)oc2cc(O)ccc12", "cytotoxicity call": "inactive"}
{"smiles": "C[C@H]1CCCCO[C@@H](CN(C)C(=O)Nc2ccc(C(F)(F)F)cc2)[C@@H](C)CN([C@@H](C)CO)C(=O)c2cc(NC(=O)Nc3ccc(F)cc3)ccc2O1", "cytotoxicity call": "inactive"}
{"smiles": "CNC(=O)C[C@@H]1CC[C@H]2[C@@H](COc3ccc(NC(=O)c4ccc(C(F)(F)F)cc4)cc3C(=O)N2C)O1", "cytotoxicity call": "inactive"}
{"smiles": "COc1ccc(NC(=O)Nc2cccc3c2O[C@H](CN(C)Cc2ccc(C(=O)Nc4ccccc4N)cc2)[C@H](C)CN([C@@H](C)CO)C3=O)cc1", "cytotoxicity call": "inactive"}
{"smiles": "O=C(O)c1cc(=O)cc[nH]1", "cytotoxicity call": "inactive"}
{"smiles": "C[C@H](CO)N1C[C@H](C)[C@@H](CN(C)S(=O)(=O)c2ccc(F)cc2)OCCCC[C@H](C)Oc2ccc(NC(=O)Nc3ccc(C(F)(F)F)cc3)cc2C1=O", "cytotoxicity call": "inactive"}
{"smiles": "C[C@H](CO)N1C[C@H](C)[C@H](CN(C)S(=O)(=O)c2ccc(Cl)cc2)OCCCC[C@H](C)Oc2ccc(NC(=O)NC3CCCCC3)cc2C1=O", "cytotoxicity call": "inactive"}
{"smiles": "C[C@@H](NC(=O)C[C@@H]1C=C[C@H](NC(=O)CN2CCOCC2)[C@H](CO)O1)c1ccccc1", "cytotoxicity call": "inactive"}
